# Publication PMC5540273 (PLoS ONE, 2017)
# Columns and labels:
# Conditions in all cases: concentration: 1 μM,replicates: in singlicate; n = 1
# [1] = test system: T1, RSK4(Kin.Dom.1-N-terminal)
# T1 construct: gene RPS6KA6
# [2] = test system: T2, RSK4(Kin.Dom.2-C-terminal)
# T2 construct: gene RPS6KA6
# [3] = test system: S6K1
# [4] = test system: SBK1
# [5] = test system: SGK2
# [6] = test system: SGK3
# [7] = test system: SGK
# [8] = test system: SIK2
# [9] = test system: SIK
# [10] = test system: SLK
# 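Note: KINOMEscan kinase panel screen.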
SMILES,%Inh [1] [%],%Inh [2] [%],%Inh [3] [%],%Inh [4] [%],%Inh [5] [%],%Inh [6] [%],%Inh [7] [%],%Inh [8] [%],%Inh [9] [%],%Inh [10] [%]
Cc1cccc(-c2nc(Nc3ccncc3)c3sccc3n2)n1 [GW869641],41,37,13,58,11,27,24,0,7,57
O=C(Nc1ccccc1)c1cccc(Oc2ccc3nccn3n2)c1,5,0,0,5,18,17,0,0,0,9
CCN1CCN(CCCC(=O)Nc2n[nH]c3nc(-c4ccc(O)cc4)c(Br)cc23)CC1 [SB-731579],20,0,0,10,0,0,0,0,0,78
Cn1cc(-c2cccc3c(N)c(C(N)=O)nnc23)cn1,22,3,22,19,45,64,78,17,24,0
CS(=O)(=O)Nc1ccc(-c2ccnc3[nH]ccc23)cc1 [GSK993273],27,60,37,55,13,12,24,39,9,49
COC(=O)c1cccc(NC(=O)NC2CCN(c3ccnc(Nc4cc(OC)c(OC)c(OC)c4)n3)C2)c1 (stereo not shown) [GSK1379767],0,16,0,6,0,2,0,5,0,28
Cn1ccc2ncnc(Oc3ccc(NC(=O)Nc4cnn(C(C)(C)C)c4)c(Cl)c3)c21,22,0,1,0,12,2,10,10,14,79
CCOC(=O)N1CCC(n2cnc(-c3ccc(F)cc3)c2-c2ccnc(N)n2)CC1 [SB-219952],9,65,22,0,33,6,17,0,0,0
C[C@@H](Oc1cc(-n2cnc3cc(-c4ccncc4)ccc32)sc1C(N)=O)c1ccccc1Cl [GSK479719],25,21,11,19,5,0,0,43,11,99.4
Cc1ccn2nc(-c3ccc(F)cc3)c(-c3ccncc3)c2c1.Cl [GW457859],0,85,1,10,0,5,22,0,0,2
CN1CCN(CCNc2nc3cc(Oc4ccc(NC(=O)Nc5cc(C(F)(F)F)ccc5F)cc4)ccc3[nH]2)CC1.Cl.Cl [GW768504],0,0,0,0,0,0,0,0,0,7
Cl.Nc1n[nH]c2cc(-c3ccccn3)ccc12 [GSK2189892],3,0,0,28,0,0,0,0,0,14
Cn1ccc2ncnc(Oc3ccc(NC(=O)Nc4cc(C(C)(C)C)on4)c(Cl)c3)c21,26,18,6,13,24,0,10,4,11,97.7
COc1cc2c(Nc3ccc(NC(=O)c4ccccc4)cc3)ncnc2cc1OCCCN1CCOCC1 [GSK301329],0,0,24,14,2,1,0,4,2,58
O=C(Nc1cccc(Oc2ccc3nccn3n2)c1)Nc1cccc(C(F)(F)F)c1,0,0,0,0,8,8,0,16,17,0
C[C@@H]1CCN(C(=O)N2CCCC2)C[C@@H]1N(C)c1ncnc2[nH]ccc12,18,31,2,19,3,27,0,6,11,21
O=c1[nH]cc(-c2ccc(O)cc2)c2sc(-c3ccncc3)cc12 [GSK1033723],0,15,0,9,0,2,0,0,0,1
OCCn1cc(-c2cnc3nnn(Cc4ccc5ncccc5c4)c3n2)cn1,0,1,0,0,0,15,0,0,0,0
Cc1nnc(-c2ccc3occ(-c4ccc(S(C)=O)cc4)c3n2)o1 (stereo not shown),0,15,0,0,0,0,0,59,4,0

SMILES,%Inh [1] [%],%Inh [2] [%],%Inh [3] [%],%Inh [4] [%],%Inh [5] [%],%Inh [6] [%],%Inh [7] [%],%Inh [8] [%],%Inh [9] [%],%Inh [10] [%]
NC(=O)c1ccc(-c2cc3ncnc(SCC(=O)O)c3s2)cc1,0,0,15,0,0,0,0,7,6,10
COC(=O)c1cccc(NC(=O)NC2CCN(c3ccnc(NCc4ccc(F)cc4)n3)CC2)c1 [GSK1379860],0,0,0,32,0,0,0,0,5,2
Cn1ccc2ncnc(Oc3ccc(NC(=O)Nc4cccc(C(F)(F)F)c4)c(F)c3)c21,0,2,22,0,0,2,0,3,28,54
CNC(=O)c1ccccc1Nc1nc(Nc2cccc(CS(C)(=O)=O)c2)ncc1C.O=CO [GSK1520489],99.6,49,85,90,14,42,71,95,99.6,99.9
O=C1NCCc2[nH]c(-c3ccncc3)cc21,22,25,11,44,27,36,44,34,13,22
CC(C)S(=O)(=O)N1CCN(Cc2ccc3c(c2)nc(NC(=O)c2ccsc2)n3C[C@H](O)c2ccccc2)CC1 [GW635815],54,9,13,59,0,3,0,19,0,33
COc1cc2ncn(-c3cc(OCC4CCCCC4)c(C(N)=O)s3)c2cc1OC [GSK204559],3,20,0,22,0,9,0,0,4,80
Cc1cccc2c(-c3ccncc3)c(-c3ccc(F)cc3)nn12.Cl [GW461487],21,83,5,8,8,13,0,0,0,15
CC(=O)Nc1nc2cnc(Nc3cc(NC(=O)c4cccc(CC(C)(C)C#N)c4)ccc3C)nc2s1,25,0,0,52,0,0,4,0,24,1
CN(c1ccc2c(c1)nc(NCc1ccc(F)cc1)n2C)c1ccnc(Nc2ccc(CS(C)(=O)=O)cc2)n1.Cl [GW813244],16,0,11,10,18,0,17,39,0,61
O=C(NCC1CC1)c1ccc(-c2cc(C(=O)NC3CC3)ccc2F)cc1 [GW810445],0,0,0,4,0,0,7,0,2,0
C[C@@H](Oc1cc(-n2cnc3ccc(-c4ccncc4)cc32)sc1C(N)=O)c1ccccc1Cl [GSK483724],12,0,0,6,14,0,7,0,11,95.5
C[C@@H]1CNc2c(sc3ccc4nc(-c5ccncc5)ccc4c23)C(=O)N1,38,21,0,30,0,18,0,0,5,1
Cc1ccc2c(-c3ccnc(Nc4ccc(C(F)(F)F)cc4)n3)cnn2n1 [GW819776],23,0,29,8,0,0,9,2,0,21
Cn1ccc2ncnc(Oc3ccc(NC(=O)Nc4ccnc(C(F)(F)F)c4)c(Cl)c3)c21,0,2,0,0,10,0,9,8,4,10
Cl.c1ccc(Oc2ccc(Nc3ccnc4cc(-c5ccc(CN6CCNCC6)o5)ccc34)cc2)nc1 [GW567142],0,22,0,0,0,0,22,65,97.4,19
CCCC(=O)Nc1n[nH]c2ncccc12 [SB-601436],0,0,0,2,17,10,7,0,0,0
Cn1ccc2ncnc(Oc3ccc(NC(=O)Nc4cccc(C(F)(F)F)c4)c(Cl)c3)c21,0,41,2,0,0,0,0,9,10,63
